Most compounds without a hit are left out; they make up all but 0.54% or so of the library.
EPAC1 agonist: activates human EPAC1 exchange factor; O95398; EPAC1 agonist qHTS, biochemical assay; response scale: 100% = response to 6.5 mM cAMP; Potency, µM (titrated, usually from 154 µM), for inactives: at the highest dose activation, hits mostly activators; 360,000 compounds, 0.073% hits; further: nearly all actives have a fitted effect of over 60% in size
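EPAC1 100 nM, Rap1B–BODIPY-GDP 250 nM, unlabeled GDP 50 uM; compound titration; 5 min RT; kinetic read ex480/em540 at 5-min intervals ×30 min; data normalized to 6.5 mM cAMP agonist control.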
EPAC2 antag: blocks human EPAC2 exchange factor; Potency, µM (series often up to 114 µM), inactives show at the top dose activity, negative = inhibition, usual class: inhibitors; 360,000 compounds, 0.18% hits; AID 720708; EPAC2 GEF exchange of Rap1B-BODIPY-GDP, fluorescence; further: on the % scale 0 is the no-effect control and ±100 the full control effect; nearly all actives have a fitted effect of over 45% in size
EPAC1 antag: EPAC1 (human) antagonism; O95398; EPAC1 GEF assay, Rap1b-BODIPY-GDP exchange fluorescence; Potency, µM (highest dose often 115 µM), for inactives: top-dose activity change, negative = inhibition, most hits filed as inhibitors; 360,000 compounds, 0.14% hits;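 further: plate controls were vehicle for no effect and positive control for full effect; nearly all actives have a fitted effect of over 50% in size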
ERG-DNA inh: inhibitors of human ERG Ets domain-DNA interaction; P11308; fluorescence polarization, His-ERG Ets domain / labelled DNA; Potency, µM (doses to about 76.9 µM), for inactives: at the highest dose FP activity, negative = inhibition, most hits filed as inhibitors; 370,000 compounds, 0.028% hits; AID 624246; active means well fitted inhibition curve with a large enough effect in the polarisation, with a control signal flat; inconclusive means small, poorly fitted or top-dose-only effect, or effect the other way, or a change in a side signal; inactive means no such curve, though single readings can be large or run the other way; the % refers to the polarisation;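 further: polarization taken with two DNA probes labelled with fluorescein and Texas red; % of control where 0% means no effect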
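His-tagged ERG Ets domain (1 uM in the protein solution; 300mM KCl, 50mM Tris-HCl, 1mM EDTA, 1mM DTT, pH 7.5) received compound, then a probe mix of 5 nM fluorescein-DNA and 100nM Texas-615-DNA. Fluorescence polarization was read for both dyes.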
TDP1 inh: TDP1 (human) enzyme inhibition; 350,000 compounds, 0.28% hits; Q9NUW8; recombinant TDP1, AlphaScreen DNA substrate cleavage; AID 485290; Potency, µM (doses to about 130 µM), for the others: at the highest dose activity change, negative = inhibition, actives largely listed as inhibitors; further: on the % scale 0 is the no-effect control and ±100 the full control effect; nearly all actives have a fitted effect of over 40% in size
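Tdp1 1 nM final; 15 min RT w/ cpd; substrate 15 nM, 5 min; beads 10 ug/ml, 10 min; AlphaScreen read. Neg ctrl: no enzyme.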
EPAC2 agonist: EPAC2 (human) agonism; Q8WZA2; EPAC2 activation, biochemical qHTS; response scale: 100% = 6.5 mM cAMP response; Potency, µM (top dose mostly 154 µM), for inactives: at the top dose activation, usual class: activators; 360,000 compounds, 0.079% hits; AID 720711; further: nearly all actives have a fitted effect of over 50% in size
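Exchange assay: 100 nM EPAC2 with 250 nM Rap1B-BODIPY-GDP and 50 uM GDP. Fluorescence (ex 480/em 540 nm) read every 5 min for 30 min at room temperature. Data normalized to 6.5 mM cAMP as agonist control.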
* marks the source's active call; other numbers are inactive results; i = inactive; u = inconclusive; x = no result given. Unless noted, the call rests on the fitted dose curve; in most records, active means well fitted curve in the direction sought with a large enough effect; inconclusive means small, poorly fitted or top-dose-only effect, or another doubt; inactive means no such curve, though single readings can be large; an effect the other way counts as inactive or inconclusive. Potency means the concentration at half of the fitted maximal effect.

SMILES	EPAC1 agonist	EPAC2 antag	EPAC1 antag	ERG-DNA inh	TDP1 inh	EPAC2 agonist
O=C(NCc1ccco1)c1cnc2sccn2c1=O	-4%	-5%	-7%	-4%	-4%	4%
C#CCOc1nc(C)cc(C)c1S(=O)(=O)c1ccccc1C	2%	28µM*	7%	0%	0%	7%
Cc1ccc(C(=O)O)cc1-c1ccc(/C=C2\SC(=O)N(CC(=O)Nc3ccccc3)C2=O)o1	1%	-16%	u	-9%	40µM*	2%
O=C(NC1CCCC1)c1cccc2c1C(=O)c1ccc(N3CCCCC3)cc1S2(=O)=O	u	37%	-8%	3%	1%	56µM*
CCCN1C(=O)c2ccccc2NC1c1ccc(OC)c(COc2cccc(OC)c2)c1 (configuration not stated)	x	x	x	x	0%	x
c1nc(NCC2CCCO2)c2ccc(-c3ccc4c(c3)OCO4)cc2n1 (configuration not stated)	x	x	x	x	-1%	x
CSc1ccccc1NC(=O)c1noc2c1CCC2	-1%	5%	-8%	4%	16µM*	-8%
CCC(=O)Nc1cccc(C2=NOC3(C2)C[C@@H](C(N)=O)N(C(=O)COc2ccc(Cl)cc2)C3)c1 (some centres not stated)	6%	13%	-3%	10%	4%	7%
CC1=C(C(=O)OCc2ccccc2)C(c2ccc(C(C)(C)C)cc2)NC(=O)N1CCCCCC(=O)O (configuration not stated)	-6%	16µM*	-16%	-1%	-3%	-10%
O=[N+]([O-])c1cc(Cl)cc(/C=N/NC(=S)Nc2ccc(S(=O)(=O)N3CCOCC3)cc2)c1O	-10%	56µM*	u	19%	12%	-11%
Cc1ccc(C(=O)NCc2ccco2)cc1	13%	12%	9%	-4%	3.2µM*	12%
NC(=O)c1ccc2c(=O)n3c(-c4cc(Cl)c(N)c(Cl)c4)csc3nc2c1	-2%	41%	-11%	5%	79µM*	7%
O=S1(=O)N=C(Oc2ccc(-c3ccccc3)cc2)c2ccccc21	x	x	x	x	2%	x
CCCNC(=O)c1ccc2c(=O)c(O)c(-c3ccsc3)[nH]c2c1	21%	10%	-1%	3%	-4%	89µM*
COc1ccc(C(=O)Nc2cccc(/C=C(\CCC(=O)O)c3nc4ccccc4s3)c2)cc1	-4%	32%	56µM*	1%	x	-2%
O=S(=O)(O)c1ccc(N=NNc2ccc(Br)cc2)cc1	-10%	45µM*	-8%	13%	x	-4%
CCC(C)(C)C1CCc2c(sc(NC(=O)c3ccccc3C(=O)O)c2C#N)C1 (configuration not stated)	-8%	-16%	79µM*	0%	8%	2%
COc1ccc(C(=O)c2ccccc2)c(O)c1	5%	12%	3%	-4%	-8%	1%
CCc1oc(C(=O)O)cc1CN(CC)CC	13%	0%	-3%	-4%	4%	18%
C=Cc1nc(Nc2cc(F)cc(F)c2)nc(NC2CCCC2)n1	x	x	x	x	2%	x
O=C(c1cccc2ccccc12)N1CCN(S(=O)(=O)c2ccccc2)CC1	x	x	x	x	2%	x
COc1ccc(/C=C2\SC(=S)N(CCC(=O)N3CCCCC3)C2=O)cc1	3%	-4%	-12%	4%	8%	-4%
O=C(CSc1nc(-c2ccccc2)nc2ccc(F)cc12)Nc1cccc(C(=O)O)c1	-9%	-1%	-3%	-2%	79µM*	0%
CC1=NN(c2ccc(Cl)c(C(=O)O)c2)C(=O)/C1=C\c1ccc(-c2ccc(C(=O)O)cc2)o1	4%	4%	32%	3%	79µM*	12%
CCOC(=O)c1ccc(N2C(=O)[C@@H](c3ccccc3)[C@H]2c2ccccc2)cc1	-5%	-19%	1%	5%	0%	12%
CCc1oc(C(=O)O)cc1COC	2%	-3%	-6%	-13%	56µM*	5%
COC(=O)Cc1c(C)c2cc(Cl)c(OC(=O)c3ccco3)cc2oc1=O	-4%	8%	10%	0%	2%	-2%
Cc1ccc(/C=C2/SC(=S)N(c3ccc(S(=O)(=O)Nc4nccs4)cc3)C2=O)cc1	9%	-11%	u	u	x	4%

Assay outcomes from PubChem BioAssay.
